An excerpt weighted towards active compounds, which were near 3.8% of everything screened.
Gli-Sufu block: antagonists of Gli-Sufu signaling. Sufu-KO-LIGHT fibroblasts, Gli luciferase reporter luminescence. inhibition, % at 5 µM. actives 0.74% (n = 340,000). AID 588413;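 active = inhibition above about 55%, limit read from the data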
Shn3 inh set2: inhibitors of Schnurri-3 3'UTR reporter in osteoblasts. actives 0.52% (n = 360,000). inhibition, % at 12.5 µM. Clone20 osteoblast Shn3 3'UTR firefly luciferase, 24 h;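 active = mean inhibition of at least 75% with every replicate also reaching 75%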
697 NFkB inh: lowers PMA/ionomycin-induced NF-kB signal in 697 B cells; 697 B-cell NF-kB luciferase reporter, 16 h; actives 0.33% (n = 330,000); AID 435022; inhibition, % at 4 µM; in the data active = inhibition above about 35%
Mdm2 MdmX PPI: human Mdm2/MdmX binding inhibition; actives 3% (n = 330,000); inhibition, % at 8 µM; SaOS-2 split-luciferase Mdm2/MdmX complementation, luminescence; AID 485346; O15151+Q00987;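 active = inhibition of at least 50% at 8 µM in the primary screen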
Target sequence (O15151 whole entry, looked up): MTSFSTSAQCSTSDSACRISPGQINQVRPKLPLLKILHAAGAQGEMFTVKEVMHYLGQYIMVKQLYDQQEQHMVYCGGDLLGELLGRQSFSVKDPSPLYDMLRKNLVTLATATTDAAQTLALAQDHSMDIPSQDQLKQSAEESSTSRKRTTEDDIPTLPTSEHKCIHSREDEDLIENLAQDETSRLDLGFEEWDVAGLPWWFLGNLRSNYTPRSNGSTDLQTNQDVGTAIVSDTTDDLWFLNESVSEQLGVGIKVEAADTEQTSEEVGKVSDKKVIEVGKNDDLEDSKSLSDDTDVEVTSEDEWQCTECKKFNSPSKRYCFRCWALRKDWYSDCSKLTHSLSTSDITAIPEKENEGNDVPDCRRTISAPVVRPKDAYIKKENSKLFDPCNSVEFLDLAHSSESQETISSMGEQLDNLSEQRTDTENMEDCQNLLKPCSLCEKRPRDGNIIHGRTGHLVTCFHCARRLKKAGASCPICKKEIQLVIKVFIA
Target sequence (Q00987 whole entry, looked up): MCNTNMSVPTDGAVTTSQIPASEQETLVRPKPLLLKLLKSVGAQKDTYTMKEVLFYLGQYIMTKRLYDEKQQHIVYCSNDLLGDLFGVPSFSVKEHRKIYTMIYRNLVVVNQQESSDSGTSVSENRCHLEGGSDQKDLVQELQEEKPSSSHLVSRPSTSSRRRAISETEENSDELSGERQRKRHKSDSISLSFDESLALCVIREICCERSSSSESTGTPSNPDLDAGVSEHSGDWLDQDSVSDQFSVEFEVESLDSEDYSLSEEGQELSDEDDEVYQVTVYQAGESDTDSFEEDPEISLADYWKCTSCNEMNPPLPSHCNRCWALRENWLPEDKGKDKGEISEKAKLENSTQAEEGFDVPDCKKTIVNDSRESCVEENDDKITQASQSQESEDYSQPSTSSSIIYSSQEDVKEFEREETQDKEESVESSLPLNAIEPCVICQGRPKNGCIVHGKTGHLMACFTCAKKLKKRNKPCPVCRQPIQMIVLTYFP
Jurkat NFkB inh: lowers PMA/ionomycin-induced NF-kB signal in Jurkat cells; inhibition, % at 4 µM; actives 0.53% (n = 330,000); PMA/ionomycin-induced NF-kB luciferase reporter, luminescence; in the data active = inhibition above about 50%
Mdm2-MdmX conf: confirmation of human Mdm2/MdmX interaction inhibitors | shares compounds with Mdm2 MdmX PPI | Mdm2-MdmX binding, luminescent assay | inhibition, % at 8 µM | actives 55% (n = 10,000); in the data active = inhibition above about 40%
FLuc counter: counter-screen for Mdm2/MdmX inhibitors: full-length luciferase; shares compounds with Mdm2 MdmX PPI; SaOS-2 full-length luciferase counterscreen, luminescence; inhibition, % at 8 µM; actives 77% (n = 6,200);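 active = mean inhibition at 8 µM reaching about 37%, which flags the compound as non-specific, limit read from the data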;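 also: p53-null SaOS-2 cells with luciferase driven by a doxycycline-inducible promoter; compound on cells about two nights before reading with doxycycline added after day one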
A number is an active result; – = inactive; · = not tested or not shown.

SMILES	Gli-Sufu block	Shn3 inh set2	697 NFkB inh	Mdm2 MdmX PPI	Jurkat NFkB inh	Mdm2-MdmX conf	others
CSc1ncc(Cl)c(C(=O)Nc2cccc(C)c2)n1	–	–	–	–	–	·
CC[N+](C)(C)CC/C=C1/c2ccccc2Sc2ccc(Cl)cc21	–	–	–	–	–	·
CC(NC(=O)CN1C(=O)NC(Cc2ccccc2)(Cc2ccccc2)C1=O)C12CC3CC(CC(C3)C1)C2 (centres undefined)	–	–	–	77	–	45	FLuc counter=65
CC1CC(C)CN(CCCNC(=O)C2CCN(c3nnc(-n4cccc4)s3)CC2)C1 (centres undefined)	–	–	–	–	–	·
Cn1ncc2c(Nc3cccc(Cl)c3)nc(Nc3cccc(Cl)c3)nc21	–	–	–	50	–	–
O=C(CCN1C(=O)/C(=C\c2ccccc2F)SC1=S)N1CCCCC1	–	–	–	93	–	67	FLuc counter=105
FC(F)Sc1ccc(-n2cc(-c3ccc(Cl)cc3)[n+]3c2CCC3)cc1	–	–	–	–	–	·
c1ccn2cc(-c3ccc4c(c3)OCCO4)nc2c1	–	–	–	50.2	–	–
CCOc1ccc(S(=O)(=O)N2CCCC(C(=O)N3CCOCC3)C2)cc1Cl (centres undefined)	–	–	–	–	–	·
COc1ccc(OC)c(C2=Nn3c(nnc3C3CCCCC3)SC2)c1	–	–	–	–	–	·
Cc1cccc(-n2cnc3c(c2=O)c2nc4ccccc4nc2n3Cc2ccco2)c1	–	–	–	54.3	–	–
O=C(NC1CC1)c1sc2cc(Cl)ccc2c1Cl	–	–	–	–	–	·
CN1Cc2cc(C(=O)c3ccccc3O)cnc2NC1=O	–	–	–	–	–	·
Cn1nnnc1Sc1ncnc2scc(-c3cccc(Br)c3)c12	–	–	–	96	–	100	FLuc counter=49
N#Cc1c(Oc2ccc3ccccc3c2)sc(C(=O)c2ccccc2)c1N	–	–	–	75	–	–
Cc1cc(C)cc(S(=O)(=O)c2cnc3ccccc3n2)c1	–	–	–	–	–	·
N/C(CCS(=O)(=O)c1ccc(Cl)cc1)=N\OC(=O)c1ccccc1Cl	–	–	–	91.6	–	86.7	FLuc counter=49.6
CNc1ncnc2c1ncn2-c1ccccc1	–	–	·	·	·	·
Cc1ccc(S(=O)(=O)N2CCN(C(=O)COC(=O)c3ccc(Cl)c(S(N)(=O)=O)c3)CC2)c(C)c1	–	–	·	·	·	·
CSc1ccc2c(c1)N(CCC1CCCCN1C)c1ccccc1S2 (centres undefined)	–	–	–	94	–	–
N/C(Cc1ccc(Cl)cc1)=N\OC(=O)c1ccc2ccccc2c1	–	–	–	99.4	–	–
CCN(CC)C(=O)C(=O)c1cn(CC(=O)N2CCc3ccccc3C2)c2ccccc12	–	–	–	–	–	·
O=C(CSc1ccccc1F)NC(=O)NC1CCCC1	·	–	·	·	·	·
Cc1noc(C)c1C(=O)OC(C)C(=O)Nc1ccc(C(N)=O)cc1 (centres undefined)	–	–	–	–	–	·
Cc1ccc(-c2nc(C(Cl)Cl)c3ccccc3n2)cc1	–	–	–	96	–	49	FLuc counter=–
SMILES	Gli-Sufu block	Shn3 inh set2	697 NFkB inh	Mdm2 MdmX PPI	Jurkat NFkB inh	Mdm2-MdmX conf	others
Cc1ccc(C)c(NC(=O)CCN2CCCCC2)c1	–	–	–	–	–	·
COc1cccc(/C=C2\SC(=S)N(CCCC(=O)Nc3cc(C)on3)C2=O)c1	–	–	–	52	–	58	FLuc counter=70
O=C(c1ccc(Oc2ccccc2)cc1)C1CCCN(C(=O)c2cnccn2)C1 (centres undefined)	–	–	–	–	–	·
CCOC(=O)N1CCN(S(=O)(=O)c2cc(-c3nn4c(C)nnc4c4ccccc34)ccc2C)CC1	–	–	–	58.5	–	–
Cc1cc(C)c(S(=O)(=O)c2ccc(Cl)cc2)c(Cl)n1	–	–	–	–	–	·
O=C1c2cccc3cccc(c23)C(=O)N1CCN1CCN(CC(O)COc2ccc3ccccc3c2)CC1 (centres undefined)	–	–	–	67	–	–

High-throughput results as filed in PubChem BioAssay.
